# Experimental data published in PubChem BioAssay (NCI).
# Compounds without any hit were thinned out: in the full panel of roughly 83,000, 20% have a hit.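 The test compound was applied at a single concentration to cells in 96-well plates for 48 hours, and percent growth was recorded.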 Unmarked numbers belong to inactive results. The source made the active and inactive calls. Rule for the calls: active = growth percent below 10; inactive = the rest.
# Tests used:
# Experiment in all cases: NCI-60 one-dose screen, 48 h (100 = growth as untreated, 0 = no growth, -100 = all killed)
# Conditions in all cases: 10 µM unless noted
# DU-145 prostate = test system: DU-145 prostate
# K-562 leukemia = test system: K-562 leukemia
# MALME-3M melanoma = test system: MALME-3M melanoma
# MDA-MB-231 breast = test system: MDA-MB-231 breast
# RXF 393 renal = test system: RXF 393 renal
# SF-268 CNS = test system: SF-268 CNS
# SF-295 CNS = test system: SF-295 CNS
# SF-539 CNS = test system: SF-539 CNS
# UACC-257 melanoma = test system: UACC-257 melanoma
# M14 melanoma = test system: M14 melanoma
# HCT-15 colon = test system: HCT-15 colon
# HT29 colon = test system: HT29 colon
# SNB-75 CNS = test system: SNB-75 CNS
# SNB-19 CNS = test system: SNB-19 CNS
# U251 CNS = test system: U251 CNS
# PC-3 prostate = test system: PC-3 prostate
# SK-MEL-5 melanoma = test system: SK-MEL-5 melanoma
# UACC-62 melanoma = test system: UACC-62 melanoma
# LOX IMVI melanoma = test system: LOX IMVI melanoma
# SK-MEL-28 melanoma = test system: SK-MEL-28 melanoma
Compound,growth (DU-145 prostate),growth (K-562 leukemia),growth (MALME-3M melanoma),growth (MDA-MB-231 breast),growth (RXF 393 renal),growth (SF-268 CNS),growth (SF-295 CNS),growth (SF-539 CNS),growth (UACC-257 melanoma),growth (M14 melanoma),growth (HCT-15 colon),growth (HT29 colon),growth (SNB-75 CNS),growth (SNB-19 CNS),growth (U251 CNS),growth (PC-3 prostate),growth (SK-MEL-5 melanoma),growth (UACC-62 melanoma),growth (LOX IMVI melanoma),growth (SK-MEL-28 melanoma)
CN(C)CCOc1ccc(/C(=C(/CCCl)c2ccccc2)c2ccccc2)cc1,49.6%,1.34% (active),-57.8% (active),-11% (active),-41.7% (active),33%,4.51% (active),1.72% (active),-52.4% (active),-52.2% (active),23.9%,-78.8% (active),36.8%,36.2%,-54.6% (active),18.7%,-98.3% (active),-21.7% (active),-84.6% (active),-30.3% (active)
CCCCC(CCCCCC(CCCC)C1NC(C)Cc2cc(OC)c(OC)cc21)C1NC(C)Cc2cc(OC)c(OC)cc21 (stereo not given),-100% (active),-76.8% (active),-73.4% (active),-67.4% (active),-89.4% (active),-88.6% (active),-70.7% (active),-95.8% (active),-80.6% (active),-90.2% (active),-95.5% (active),-86.3% (active),-99.9% (active),-69.8% (active),-94.7% (active),-60.8% (active),-96.1% (active),-70% (active),-99.1% (active),-98% (active)
C=CC1=C(C)C2=NC1=CC1=NC(=CC3=C(C)C4=C(O)C(C(=O)O)C(=C5NC(=C2)C(C)C5CCC(=O)O)C4=N3)C(CC)=C1C (stereo not given),113%,106%,125%,121%,125%,107%,116%,106%,115%,104%,105%,105%,94.5%,112%,124%,89.3%,102%,107%,108%,104%
C=C(C)[C@@H]1CC[C@]2(C)[C@H](CC[C@@H]3[C@@H]([C@@](C)(O)CCC=C(C)C)CC[C@]32C)[C@@]1(C)CCC(=O)O,7.93% [100 µM] (active),11.6% [100 µM],-39.6% [100 µM] (active),-39.5% [100 µM] (active),-69.2% [100 µM] (active),-17.9% [100 µM] (active),-59.9% [100 µM] (active),-85.7% [100 µM] (active),28.9% [100 µM],2.42% [100 µM] (active),-15.9% [100 µM] (active),2.65% [100 µM] (active),-37.5% [100 µM] (active),-32.8% [100 µM] (active),-16.7% [100 µM] (active),5.99% [100 µM] (active),-88.2% [100 µM] (active),-75.3% [100 µM] (active),-100% [100 µM] (active),-83% [100 µM] (active)
CCCCCCCCN(CCCCCCCC)CC(O)c1ccc(Cl)c(C)c1Cl (stereo not given),105%,67.9%,102%,59.1%,87.6%,91.9%,59.6%,94.3%,89.4%,85.2%,80.1%,42.2%,86.8%,93.2%,91.3%,72.9%,101%,89.2%,53.5%,106%
CCOC(=O)c1nn(C2CCCCO2)c2ccc(NC(=O)CN3CCOCC3)cc12 (stereo not given),107%,90.4%,104%,102%,122%,97.5%,101%,98.1%,98.8%,102%,106%,116%,80.7%,98.8%,97.9%,107%,102%,102%,98.2%,109%
Clc1ccc(N2CCN(CCCN3CCN(c4cccc(Cl)c4)CC3)CC2)cc1,79.7%,38.8%,52.8%,50.6%,41%,79.2%,51.7%,56.4%,37.4%,44.1%,40.2%,34.7%,52.3%,63.3%,55.2%,45.3%,1.8% (active),58.9%,48.4%,84.6%
CCc1ccc(C2=C/C(=C/c3ccccc3)C(=O)N2CCc2ccc(S(N)(=O)=O)cc2)cc1,115%,97.6%,94.3%,100%,99.3%,94%,101%,96.3%,106%,99.4%,108%,117%,66.3%,93.9%,99.7%,99.9%,98.1%,95.2%,94.9%,105%
